Measured values reported in PubChem BioAssay (NCATS).
Results filed as inconclusive are left out. Calls of active or inactive are those of the source. The call rests on the fitted dose curve; in most records, active means well fitted curve in the direction sought with a large enough effect; inconclusive means small, poorly fitted or top-dose-only effect, or another doubt; inactive means no such curve, though single readings can be large; an effect the other way counts as inactive or inconclusive.

Key:
[1] = biological target: Rap guanine nucleotide exchange factor 3 (Homo sapiens) (UniProt O95398); test: Confirmatory qHTS for agonist of cAMP-regulated guanine nucleotide exchange factor 3 (EPAC1) (AID 1645881);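 further: EPAC1 catalysed release of BODIPY-GDP from Rap1B seen as fluorescence loss; 100% = effect of cAMP agonist control; nearly all actives have a fitted effect of over 75% in size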
Sequence of Rap guanine nucleotide exchange factor 3 (Homo sapiens) (O95398 whole entry, looked up): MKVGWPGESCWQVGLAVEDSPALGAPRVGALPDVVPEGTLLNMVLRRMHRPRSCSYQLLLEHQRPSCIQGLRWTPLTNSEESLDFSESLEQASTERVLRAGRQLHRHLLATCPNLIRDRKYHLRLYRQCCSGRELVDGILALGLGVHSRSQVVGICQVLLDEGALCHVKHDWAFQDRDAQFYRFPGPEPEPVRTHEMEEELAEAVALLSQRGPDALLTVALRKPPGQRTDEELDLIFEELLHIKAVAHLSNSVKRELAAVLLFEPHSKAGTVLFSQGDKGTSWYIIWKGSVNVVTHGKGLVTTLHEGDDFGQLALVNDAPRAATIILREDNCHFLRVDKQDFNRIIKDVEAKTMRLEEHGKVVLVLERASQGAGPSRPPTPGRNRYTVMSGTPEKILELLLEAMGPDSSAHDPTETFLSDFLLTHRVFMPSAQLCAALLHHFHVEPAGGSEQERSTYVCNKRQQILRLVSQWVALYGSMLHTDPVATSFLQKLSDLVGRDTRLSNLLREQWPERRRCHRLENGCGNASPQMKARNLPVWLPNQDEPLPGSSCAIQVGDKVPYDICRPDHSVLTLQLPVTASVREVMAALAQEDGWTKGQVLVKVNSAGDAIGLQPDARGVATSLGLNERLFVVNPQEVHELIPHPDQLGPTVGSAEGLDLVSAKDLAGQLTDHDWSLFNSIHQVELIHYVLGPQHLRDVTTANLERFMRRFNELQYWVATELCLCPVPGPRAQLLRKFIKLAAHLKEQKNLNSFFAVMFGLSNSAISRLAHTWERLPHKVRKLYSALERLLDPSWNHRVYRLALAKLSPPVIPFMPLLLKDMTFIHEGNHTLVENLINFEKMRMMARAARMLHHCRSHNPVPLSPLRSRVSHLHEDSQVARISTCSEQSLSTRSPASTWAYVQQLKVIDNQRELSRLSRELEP

[2] = biological target: Rap guanine nucleotide exchange factor 4 (Homo sapiens) (UniProt Q8WZA2); test: Confirmatory qHTS for agonist of cAMP-regulated guanine nucleotide exchange factor 4 (EPAC2) (AID 1645884);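 further: nucleotide exchange releases bodipy-GDP from Rap1 and this lowers its fluorescence; on the % scale 0 is the no-effect control and ±100 the full control effect; nearly all actives have a fitted effect of over 65% in size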
Sequence of Rap guanine nucleotide exchange factor 4 (Homo sapiens) (Q8WZA2 whole entry, looked up): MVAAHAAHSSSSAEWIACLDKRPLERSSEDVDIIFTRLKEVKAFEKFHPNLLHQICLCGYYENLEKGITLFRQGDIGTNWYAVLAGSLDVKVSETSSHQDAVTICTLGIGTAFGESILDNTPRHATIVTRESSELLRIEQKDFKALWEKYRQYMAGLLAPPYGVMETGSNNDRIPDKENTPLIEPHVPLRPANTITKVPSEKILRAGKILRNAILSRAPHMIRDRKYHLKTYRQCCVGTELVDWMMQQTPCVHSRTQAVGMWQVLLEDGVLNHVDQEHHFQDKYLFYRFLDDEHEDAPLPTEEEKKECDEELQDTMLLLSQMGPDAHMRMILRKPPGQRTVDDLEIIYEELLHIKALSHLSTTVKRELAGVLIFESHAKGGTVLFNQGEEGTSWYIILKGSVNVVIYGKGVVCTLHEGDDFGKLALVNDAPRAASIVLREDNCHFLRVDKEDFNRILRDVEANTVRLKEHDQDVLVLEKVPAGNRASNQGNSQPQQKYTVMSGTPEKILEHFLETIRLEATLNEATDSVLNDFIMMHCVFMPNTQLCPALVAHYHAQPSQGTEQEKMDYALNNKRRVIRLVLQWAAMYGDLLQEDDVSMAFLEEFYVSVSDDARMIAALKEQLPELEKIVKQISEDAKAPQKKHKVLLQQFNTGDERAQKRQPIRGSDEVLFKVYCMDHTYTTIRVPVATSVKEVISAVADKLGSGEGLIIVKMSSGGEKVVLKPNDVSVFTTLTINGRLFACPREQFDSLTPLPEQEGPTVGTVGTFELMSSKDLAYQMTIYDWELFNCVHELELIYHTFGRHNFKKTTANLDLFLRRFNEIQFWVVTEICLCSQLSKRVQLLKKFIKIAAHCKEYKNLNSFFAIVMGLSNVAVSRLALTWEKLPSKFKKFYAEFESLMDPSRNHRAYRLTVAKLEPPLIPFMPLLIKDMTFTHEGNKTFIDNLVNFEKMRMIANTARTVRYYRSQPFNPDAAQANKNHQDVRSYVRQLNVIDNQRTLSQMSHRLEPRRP

[3] = biological target: Rap guanine nucleotide exchange factor 4 (Homo sapiens) (UniProt Q8WZA2); test: Confirmatory qHTS for antagonist of cAMP-regulated guanine nucleotide exchange factor 4 (EPAC2) (AID 1645885); further: nearly all actives have a fitted effect of over 25% in size; further: potency means the concentration at half of the fitted maximal effect; on activity change, negative = inhibition: on the % scale 0 is the no-effect control and ±100 the full control effect
[4] = biological target: Rap guanine nucleotide exchange factor 3 (Homo sapiens) (UniProt O95398); test: Counterscreen qHTS for antagonist of cAMP-regulated guanine nucleotide exchange factor 3 (EPAC1) (AID 1645888);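 further: fluorescence loss as bound BODIPY-GDP is released from Rap1B; % of control where 0% means no effect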
Procedure, shortened: (§1)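 Measured: fluorescence of BODIPY-GDP bound to Rap1B, which falls as exchange proceeds. Conditions include 50 uM competing GDP, 5 and 30 min reads, and a later cAMP challenge for antagonist detection.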

[5] = biological target: Rap guanine nucleotide exchange factor 3 (Homo sapiens) (UniProt O95398); test: Counterscreen qHTS for agonist of cAMP-regulated guanine nucleotide exchange factor 3 (EPAC1) (AID 1645889); further: % of control where 0% means no effect; nearly all actives have a fitted effect of over 40% in size
Procedure, shortened: as §1

CCn1c(C(=O)N2CCc3ccccc3C2)cc2sccc21
active: Potency [3] 53.6 µM
inactive: Potency [1] | Potency [2] | Potency [4] | Potency [5]

CC(=O)Nc1cccc(C(=O)/C=C/c2ccc(F)cc2)c1
inactive: Potency [1] | Potency [2] | Potency [3] | Potency [4] | Potency [5]

CCCc1nc2c(=O)n(C)c(=O)nc-2n(C)n1
inactive: Potency [1] | Potency [2] | Potency [3] | Potency [4] | Potency [5]

CCOc1ccc(S(=O)(=O)Nc2cc(NS(=O)(=O)c3ccc(OCC)cc3)cc(C(=O)O)c2)cc1
inactive: Potency [1] | Potency [2] | Potency [3] | Potency [4] | Potency [5]

CCC(C)[C@H]1COCCS(=O)(=O)N1Cc1ccc(Cl)cc1Cl (stereo not given in full)
inactive: Potency [1] | Potency [2] | Potency [3] | Potency [4] | Potency [5]

Cc1ccc(NC2c3ncccc3C(=O)N2Cc2cccs2)cc1 (stereo not given)
inactive: Potency [1] | activation [2] -5.52% [at 17.1 µM, percent relative to cAMP agonist control] | Potency [3] | activity change, negative = inhibition [4] 8.01% [at 30.8 µM] | activation [5] 1.62% [at 30.8 µM]

Cc1cc(C2(c3ccc(O)c(C)c3)C(=O)N(C)c3ccc(Br)cc32)ccc1O
inactive: Potency [1] | activation [2] 5.15% [at 17.1 µM, percent relative to cAMP agonist control] | Potency [3] | activity change, negative = inhibition [4] -4.41% [at 30.8 µM] | activation [5] 17.4% [at 30.8 µM]

COC1=C(Nc2ccc(O)cc2)C(=O)c2ccccc2C1=O
inactive: Potency [1] | activation [2] 5% [at 17.1 µM, percent relative to cAMP agonist control] | Potency [3] | activity change, negative = inhibition [4] 4.79% [at 30.8 µM] | activation [5] 25.2% [at 30.8 µM]

CC(=O)Nc1ccc(NC(=S)NC(=O)/C=C/c2ccco2)cc1
inactive: Potency [1] | Potency [2] | Potency [3] | Potency [4] | Potency [5]

O=C(O)c1cccc(N2C(=O)c3cc([N+](=O)[O-])cc4cc([N+](=O)[O-])cc(c34)C2=O)c1
inactive: Potency [1] | Potency [2] | Potency [4] | Potency [5]
active: Potency [3] 37.9 µM

Clc1ccc(CON/C=N/c2ncnc3sccc23)cc1
inactive: Potency [1] | activation [2] 8% [at 17.1 µM, percent relative to cAMP agonist control] | Potency [3] | activity change, negative = inhibition [4] -10% [at 30.8 µM] | activation [5] 11.3% [at 30.8 µM]

Cc1ccc(F)c(S(=O)(=O)NC(=O)C2(C)CCN2C(=O)C2(c3ccc(Cl)cc3)CCC2)c1 (stereo not given)
inactive: Potency [1] | Potency [2] | Potency [3] | Potency [4] | Potency [5]

Cc1ccc(CN(C(=O)COc2cccc([N+](=O)[O-])c2)c2ccccn2)cc1
inactive: Potency [1] | Potency [2] | outcome [3] inactive [at 12.7 µM] | Potency [4] | Potency [5]

CCc1cccc(C)c1Nc1c(-c2ccsc2)nc2ncccn12
inactive: Potency [1] | Potency [2] | outcome [3] inactive [at 12.7 µM] | Potency [4] | Potency [5]

COc1cccc2sc(N(CCCN(C)C)C(=O)C(c3ccccc3)c3ccccc3)nc12
inactive: Potency [1] | activation [2] 7.29% [at 17.1 µM, percent relative to cAMP agonist control] | Potency [3] | activity change, negative = inhibition [4] -0.182% [at 30.8 µM] | activation [5] 23.9% [at 30.8 µM]

CC1CCCCN1S(=O)(=O)c1ccc(C(=O)Nc2nnc(-c3ccccc3Cl)o2)cc1 (stereo not given)
inactive: Potency [1] | activation [2] 0% [at 17.1 µM, percent relative to cAMP agonist control] | Potency [3] | activity change, negative = inhibition [4] -13.1% [at 30.8 µM] | activation [5] 16.2% [at 30.8 µM]

COc1ccc(Nc2nnc(-c3ccc(O)cc3)c3ccccc23)cc1
inactive: Potency [1] | activation [2] 5.03% [at 17.1 µM, percent relative to cAMP agonist control] | Potency [3] | activity change, negative = inhibition [4] -17.5% [at 30.8 µM] | activation [5] 26.4% [at 30.8 µM]

C=CCc1cccc(CNc2c(C)cc(C)cc2C)c1O
inactive: Potency [1] | Potency [2] | Potency [3] | Potency [4] | Potency [5]

CN(CC(=O)Nc1ccc(Cl)c(C(F)(F)F)c1)C(=O)Cc1c[nH]c2ccccc12
inactive: Potency [1] | activation [2] 5.51% [at 17.1 µM, percent relative to cAMP agonist control] | Potency [3] | activity change, negative = inhibition [4] -15.4% [at 30.8 µM] | activation [5] 36.2% [at 30.8 µM]

CCOC(=O)c1ccc2c(c1)C1C=CCC1C(C(=O)OCC)N2 (stereo not given)
inactive: Potency [1] | activation [2] 4.17% [at 17.1 µM, percent relative to cAMP agonist control] | Potency [3] | activity change, negative = inhibition [4] -1.12% [at 30.8 µM] | activation [5] 32.7% [at 30.8 µM]

COc1ccc(OC)c(CCNC(=O)c2ccc(CS(=O)(=O)c3ccc(Br)cc3)o2)c1
inactive: Potency [1] | Potency [2] | Potency [3] | Potency [4] | Potency [5]

N#CC(c1nc2ccccc2nc1OCCO)S(=O)(=O)c1ccccc1 (stereo not given)
inactive: Potency [1] | activation [2] -1.2% [at 17.1 µM, percent relative to cAMP agonist control] | Potency [3] | activity change, negative = inhibition [4] -25.3% [at 30.8 µM] | activation [5] 20.5% [at 30.8 µM]

CCOC(=O)C1CCc2c(ccc3ccccc23)N1CCC#N (stereo not given)
inactive: Potency [1] | activation [2] 0.813% [at 17.1 µM, percent relative to cAMP agonist control] | Potency [3] | activity change, negative = inhibition [4] -15.2% [at 30.8 µM] | activation [5] 2.64% [at 30.8 µM]

CCOC(=O)C1=C(CC)OC(N)=C(C#N)C1c1ccc(F)cc1F (stereo not given)
inactive: Potency [1] | Potency [2] | Potency [3] | Potency [4] | Potency [5]

C=CCn1cc(C(=O)N2CCc3ccccc3C2)c(=O)c2cc(S(=O)(=O)N(CC)CC)ccc21
inactive: Potency [1] | Potency [2] | Potency [3] | Potency [4] | Potency [5]

Cc1ccc(-c2nnc(Nc3ccc(OCC(N)=O)cc3)c3ccccc23)cc1S(N)(=O)=O
inactive: Potency [1] | Potency [2] | Potency [3] | Potency [4] | Potency [5]

COc1ccccc1C1CC(=O)Oc2cc(C)c(Cl)cc21 (stereo not given)
active: Potency [3] 9.53 µM
inactive: Potency [1] | Potency [2] | Potency [4] | Potency [5]

C/C=C/c1cc(OC)c2c(c1)[C@H](C)[C@@H](c1ccc(O)c(OC)c1)O2
inactive: Potency [1] | Potency [2] | Potency [3] | Potency [4] | Potency [5]

CC(=O)Nc1ccc(S(=O)(=O)Nc2nc3ccccc3nc2-n2ccc(=NC(=O)c3ccccc3)cc2)cc1
inactive: Potency [1] | activation [2] -0.645% [at 17.1 µM, percent relative to cAMP agonist control] | Potency [3] | activity change, negative = inhibition [4] -23.7% [at 30.8 µM] | activation [5] 5.94% [at 30.8 µM]

N#Cc1c(SCC(=O)Nc2cccc(C(F)(F)F)c2)sc2c(O)cc(=O)[nH]c12
inactive: Potency [1] | activation [2] 0% [at 17.1 µM, percent relative to cAMP agonist control] | Potency [3] | activity change, negative = inhibition [4] -10.8% [at 30.8 µM] | activation [5] 17.2% [at 30.8 µM]

COc1ccccc1-n1c(C)c(C(=O)O)c2cc(OC)c3ccccc3c21
active: Potency [3] 47.8 µM
inactive: Potency [1] | Potency [2] | Potency [4] | Potency [5]

COc1ccc2oc(C(=O)Nc3ccc(N4CCOCC4)cc3)c(C)c2c1
inactive: Potency [1] | activation [2] -0.0841% [at 17.1 µM, percent relative to cAMP agonist control] | Potency [3] | activity change, negative = inhibition [4] 7.62% [at 30.8 µM] | activation [5] 8.1% [at 30.8 µM]

O=C(Nc1c2c(nc3ccccc13)CCCC2)c1ccccc1F
inactive: Potency [1] | activation [2] -3.93% [at 17.1 µM, percent relative to cAMP agonist control] | Potency [3] | activity change, negative = inhibition [4] -18.6% [at 30.8 µM] | activation [5] 12.9% [at 30.8 µM]

CC[C@@H]1CC=C[C@H]2[C@H]1C(=O)N(Cc1ccccc1)[C@H]2c1ccc(C(F)(F)F)cc1
inactive: Potency [1] | Potency [2] | Potency [3] | Potency [4] | Potency [5]

CC1(C)C=Cc2cc(-c3coc4cc(O)cc(O)c4c3=O)cc(O)c2O1
inactive: Potency [1] | Potency [2] | Potency [3] | Potency [4] | Potency [5]

COc1ccc(S(=O)(=O)Nc2ccccc2SC)cc1C
active: Potency [3] 10.7 µM
inactive: Potency [1] | Potency [2] | Potency [4] | Potency [5]

CC1=NCCN1S(=O)(=O)c1c(C(C)C)cc(C(C)C)cc1C(C)C
inactive: Potency [1] | Potency [2] | Potency [3] | Potency [4] | Potency [5]

Cc1ccc(/C=C(\CCC(=O)O)c2nc3ccccc3s2)cc1[N+](=O)[O-]
inactive: Potency [1] | activation [2] 6.79% [at 17.1 µM, percent relative to cAMP agonist control] | Potency [3] | activity change, negative = inhibition [4] -11.2% [at 30.8 µM] | activation [5] 0.0676% [at 30.8 µM]

COc1ccc(/C=N/NC(=O)c2cc(C(C)(C)C)[nH]n2)cc1COc1ccc(F)cc1F
inactive: Potency [1] | activation [2] 3.4% [at 17.1 µM, percent relative to cAMP agonist control] | Potency [3] | activity change, negative = inhibition [4] -14.1% [at 30.8 µM] | activation [5] 19.8% [at 30.8 µM]

CC1(NC(=O)CCc2nc3sc4c(c3c(=O)[nH]2)CCCC4)CCS(=O)(=O)C1 (stereo not given)
inactive: Potency [1] | activation [2] 0.392% [at 17.1 µM, percent relative to cAMP agonist control] | Potency [3] | activity change, negative = inhibition [4] -17% [at 30.8 µM] | activation [5] 8.58% [at 30.8 µM]

C=Cc1ccc(Cn2nc(-c3ccccc3)ccc2=O)cc1
inactive: Potency [1] | activation [2] -8.97% [at 17.1 µM, percent relative to cAMP agonist control] | Potency [3] | activity change, negative = inhibition [4] -16.6% [at 30.8 µM] | activation [5] 15.7% [at 30.8 µM]
